Experimental data from PubChem BioAssay (NCATS).
Results filed as inconclusive are left out. A call without a number means that no potency is given here. Calls of active or inactive are those of the source. Calls follow the shape of the dose curve; as a rule, active = well fitted inhibition curve with a large enough effect; inconclusive = small, poorly fitted or top-dose-only effect; inactive = flat fitted curve, though single readings scatter.

biological target: Glutathione peroxidase 1 (Homo sapiens) (UniProt P07203); assay: Primary qHTS Assay for Inhibitors of Recombinant Selenoprotein Glutathione Peroxidase 1 (GPX1) (AID 1845191); settings: recombinant GPX1, GR-coupled NADPH fluorescence, 15 min; series mostly up to 48.8 µM; activity, negative = inhibition: at the top concentration
Procedure, shortened: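 GPX1 10 nM, GR 100 nM, GSH 1 mM, NADPH 0.5 mM, CHP 0.5 mM (final). 30-min cpd preincubation, RT. Ex340/Em450 read t=0, t=15 min.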
Also: nearly all actives have a fitted effect of over 65% in size.

Glutathione peroxidase 1 (Homo sapiens), sequence (P07203 whole entry, looked up): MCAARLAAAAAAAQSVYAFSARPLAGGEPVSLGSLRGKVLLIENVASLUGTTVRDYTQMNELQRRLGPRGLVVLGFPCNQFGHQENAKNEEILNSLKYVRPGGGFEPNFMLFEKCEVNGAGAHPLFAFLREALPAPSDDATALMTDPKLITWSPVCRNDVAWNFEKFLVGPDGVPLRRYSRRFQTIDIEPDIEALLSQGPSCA

Row | SMILES | Potency | outcome | activity, negative = inhibition
1 | CS(=O)(=O)c1ccc(C(=O)Nc2ccc(Cl)c(-c3ccccn3)c2)c(Cl)c1 | inactive |  | 
2 | O=c1ncn2nc(Sc3ccc(F)cc3F)ccc2c1-c1c(Cl)cccc1Cl |  | inactive | 
3 | CCN(c1ccccc1)c1cc(NC)[n+](C)c(C)n1 |  | inactive | 
4 | Cc1cc(Nc2nc(N[C@@H](C)c3ncc(F)cn3)ncc2Cl)n[nH]1 | inactive |  | 
5 | O=C(NOC[C@H](O)CO)c1ccc(F)c(F)c1Nc1ccc(I)cc1F |  | inactive | 
6 | CC1(C)CNc2cc(NC(=O)c3cccnc3NCc3ccncc3)ccc21 | inactive |  | 
7 | Cc1ccnc(NS(=O)(=O)c2ccc(NC(=O)Nc3ccc(S(=O)(=O)Nc4nccc(C)n4)cc3)cc2)n1 |  |  | -7.19% (inactive)
8 | CCc1ccc(CCOc2ccc(CC3SC(=O)NC3=O)cc2)nc1 (configuration not stated) | inactive |  | 
9 | O=c1[nH]c(-c2ccc(C(F)(F)F)cc2)nc2c1CSCC2 | inactive |  | 
10 | CNC(=O)c1ccccc1Sc1ccc2c(/C=C/c3ccccn3)n[nH]c2c1 | inactive |  | 
11 | C[C@@H]1CN(Cc2ccc(F)cc2)[C@@H](C)CN1C(=O)c1cc2c(C(=O)C(=O)N(C)C)cn(C)c2cc1Cl |  | inactive | 
12 | CC1(C)Cc2c(-c3ccccc3)c(-c3ccc(Cl)cc3)c(CC(=O)O)n2C1 |  | inactive | 
13 | CC(C)c1onc(-c2c(Cl)cccc2Cl)c1COc1ccc(/C=C/c2cccc(C(=O)O)c2)c(Cl)c1 |  |  | 3.84% (inactive)
14 | CC(C)(N)C(=O)N[C@H](COCc1ccccc1)C(=O)N1CCC2(CC1)CN(S(C)(=O)=O)c1ccccc12 | inactive |  | 
15 | Clc1ccc(Nc2nnc(Cc3ccncc3)c3ccccc23)cc1 | inactive |  | 
16 | NC(=O)c1ccc(-c2nc(-c3ccc4c(c3)OCO4)c(-c3ccccn3)[nH]2)cc1 |  | inactive | 
17 | COc1cc(Oc2ccnc3cc(OC)c(OC)cc23)ccc1NC(=O)NC(C)c1nccs1 (configuration not stated) | inactive |  | 
18 | Cc1cc(-c2ccc(CC(=O)Nc3ccc(-c4cccnc4)cc3)cc2)ccn1 |  |  | -1.59% (inactive)

Row | SMILES | Potency | outcome | activity, negative = inhibition
19 | CCOc1ccn(-c2ccc(F)cc2)c(=O)c1C(=O)Nc1ccc(Oc2ccnc(N)c2Cl)c(F)c1 | inactive |  | 
20 | COc1c(Cl)cc2c([nH]c3cnccc32)c1NC(=O)c1cccnc1C |  |  | -1.49% (inactive)
21 | O=C1[C@H](Cc2ccc(O)cc2)N2C(=O)CCN(C(=O)NCc3ccccc3)[C@H]2CN1Cc1cccc2ccccc12 |  |  | -3.35% (inactive)
22 | CN([C@@H](Cc1ccc(OS(=O)(=O)c2cccc3cnccc23)cc1)C(=O)N1CCN(c2ccccc2)CC1)S(=O)(=O)c1cccc2cnccc12 |  | inactive | 
23 | CCCS(=O)(=O)Nc1ccc(F)c(C(=O)c2c[nH]c3ncc(Cl)cc23)c1F |  | inactive | 
24 | C[C@H](NC(=O)Cc1cc(F)cc(F)c1)C(=O)N[C@@H]1C(=O)N(C)c2ccccc2-c2ccccc21 | inactive |  | 
25 | CC(=O)NC(C)c1ccc(Oc2ccc(OC(C)C)cc2)cc1 (configuration not stated) |  | inactive [at 98.3 µM] | 
26 | COc1ccc(-c2c(-c3ccc(O)cc3O)n[nH]c2C)cc1 |  |  | -11.2% (inactive)
27 | CC(C)OC(=O)C1=CN(C(=O)c2ccc(F)c(F)c2)CC(C)(C)c2c1[nH]c1ccccc21 |  |  | 3.62% (inactive)
28 | COc1cccc2cc(-c3nc(C4CCC(C(=O)O)CC4)n4ncnc(N)c34)[nH]c12 (configuration not stated) |  | inactive | 
29 | CC[C@@H](C)[C@H](NC(=O)[C@H](CC1CCCCC1)NC(=O)c1ccno1)C(=O)N1CCC2(CCc3ccccc32)CC1 | inactive |  | 
30 | CN(C)c1ccc(C2Nc3ccc4ccccc4c3C3=C2C(=O)CC(C)(C)C3)cc1Br (configuration not stated) | inactive |  | 
31 | Cc1cc2c(F)c(Oc3ncnn4cc(OC[C@@H](C)O)c(C)c34)ccc2[nH]1 |  | inactive | 
32 | COc1cc(F)c(F)c(Nc2ccc(I)cc2F)c1NS(=O)(=O)C1(C[C@H](O)CO)CC1 | inactive |  | 
33 | CN(C(=O)c1ccc(F)cc1C(F)(F)F)C1CCN(c2nnc(-c3ccnn3C)c3ccccc23)CC1 | inactive |  | 
34 | CCn1c(-c2nonc2N)nc2cnc(Oc3cccc(NC(=O)c4ccc(OCCN5CCOCC5)cc4)c3)cc21 |  | inactive | 
35 | Nc1cccc(S(=O)(=O)N2CCCN(S(=O)(=O)c3ccc4c(c3)OCCO4)CC2)c1 |  | inactive | 

biological target: Phospholipid hydroperoxide glutathione peroxidase GPX4 (Homo sapiens) (UniProt P36969); assay: Primary qHTS Assay for Inhibitors of Recombinant Selenoprotein Glutathione Peroxidase 4 (GPX4) (AID 1845192); settings: recombinant GPX4, GR-coupled NADPH fluorescence, 15 min; series mostly up to 50 µM; activity change, negative = inhibition: at the top concentration
Procedure, shortened: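 qHTS, GR-coupled: GPX4 200 nM + cpd 30 min RT → GSH 1 mM, NADPH 0.5 mM, GR 100 nM → CHP 0.5 mM start; fluor 340/450 at t0 and t15 min; no-enzyme wells as control.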

Phospholipid hydroperoxide glutathione peroxidase GPX4 (Homo sapiens), sequence (P36969 whole entry, looked up): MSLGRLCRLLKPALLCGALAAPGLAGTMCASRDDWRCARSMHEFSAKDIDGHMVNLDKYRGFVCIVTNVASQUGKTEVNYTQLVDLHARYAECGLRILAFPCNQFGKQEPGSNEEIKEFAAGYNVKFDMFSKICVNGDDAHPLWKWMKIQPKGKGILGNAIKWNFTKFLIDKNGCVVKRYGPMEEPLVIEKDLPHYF

Row | SMILES | Potency | activity change, negative = inhibition | outcome
36 | CS(=O)(=O)c1ccc(C(=O)Nc2ccc(Cl)c(-c3ccccn3)c2)c(Cl)c1 | inactive |  | 
37 | O=c1ncn2nc(Sc3ccc(F)cc3F)ccc2c1-c1c(Cl)cccc1Cl |  | -16.4% (inactive) | 
38 | CCN(c1ccccc1)c1cc(NC)[n+](C)c(C)n1 |  | 4.59% (inactive) | 
39 | Cc1cc(Nc2nc(N[C@@H](C)c3ncc(F)cn3)ncc2Cl)n[nH]1 | inactive |  | 
40 | O=C(NOC[C@H](O)CO)c1ccc(F)c(F)c1Nc1ccc(I)cc1F |  | 1.5% (inactive) | 
41 | CC1(C)CNc2cc(NC(=O)c3cccnc3NCc3ccncc3)ccc21 | inactive |  | 
42 | Cc1ccnc(NS(=O)(=O)c2ccc(NC(=O)Nc3ccc(S(=O)(=O)Nc4nccc(C)n4)cc3)cc2)n1 |  | 0.992% (inactive) | 
43 | CCc1ccc(CCOc2ccc(CC3SC(=O)NC3=O)cc2)nc1 (configuration not stated) | inactive |  | 
44 | O=c1[nH]c(-c2ccc(C(F)(F)F)cc2)nc2c1CSCC2 |  | 4.75% (inactive) | 
45 | CNC(=O)c1ccccc1Sc1ccc2c(/C=C/c3ccccn3)n[nH]c2c1 | inactive |  | 
46 | C[C@@H]1CN(Cc2ccc(F)cc2)[C@@H](C)CN1C(=O)c1cc2c(C(=O)C(=O)N(C)C)cn(C)c2cc1Cl |  | -2% (inactive) | 
47 | CC1(C)Cc2c(-c3ccccc3)c(-c3ccc(Cl)cc3)c(CC(=O)O)n2C1 |  | 9.32% (inactive) | 
48 | CC(C)(N)C(=O)N[C@H](COCc1ccccc1)C(=O)N1CCC2(CC1)CN(S(C)(=O)=O)c1ccccc12 | inactive |  | 
49 | Clc1ccc(Nc2nnc(Cc3ccncc3)c3ccccc23)cc1 | inactive |  | 
50 | NC(=O)c1ccc(-c2nc(-c3ccc4c(c3)OCO4)c(-c3ccccn3)[nH]2)cc1 |  | -14.1% (inactive) | 
51 | COc1cc(Oc2ccnc3cc(OC)c(OC)cc23)ccc1NC(=O)NC(C)c1nccs1 (configuration not stated) | inactive |  | 

Row | SMILES | Potency | activity change, negative = inhibition | outcome
52 | Cc1cc(-c2ccc(CC(=O)Nc3ccc(-c4cccnc4)cc3)cc2)ccn1 |  | 0.915% (inactive) | 
53 | CCOc1ccn(-c2ccc(F)cc2)c(=O)c1C(=O)Nc1ccc(Oc2ccnc(N)c2Cl)c(F)c1 | inactive |  | 
54 | COc1c(Cl)cc2c([nH]c3cnccc32)c1NC(=O)c1cccnc1C |  | -2.97% (inactive) | 
55 | CN([C@@H](Cc1ccc(OS(=O)(=O)c2cccc3cnccc23)cc1)C(=O)N1CCN(c2ccccc2)CC1)S(=O)(=O)c1cccc2cnccc12 |  | -5.51% (inactive) | 
56 | CCCS(=O)(=O)Nc1ccc(F)c(C(=O)c2c[nH]c3ncc(Cl)cc23)c1F |  | 3.63% (inactive) | 
57 | C[C@H](NC(=O)Cc1cc(F)cc(F)c1)C(=O)N[C@@H]1C(=O)N(C)c2ccccc2-c2ccccc21 |  | 9.8% (inactive) | 
58 | CC(=O)NC(C)c1ccc(Oc2ccc(OC(C)C)cc2)cc1 (configuration not stated) |  |  | inactive [at 100 µM]
59 | CC(C)OC(=O)C1=CN(C(=O)c2ccc(F)c(F)c2)CC(C)(C)c2c1[nH]c1ccccc21 |  | 2.17% (inactive) | 
60 | COc1cccc2cc(-c3nc(C4CCC(C(=O)O)CC4)n4ncnc(N)c34)[nH]c12 (configuration not stated) |  | 0.902% (inactive) | 
61 | CC[C@@H](C)[C@H](NC(=O)[C@H](CC1CCCCC1)NC(=O)c1ccno1)C(=O)N1CCC2(CCc3ccccc32)CC1 | inactive |  | 
62 | CN(C)c1ccc(C2Nc3ccc4ccccc4c3C3=C2C(=O)CC(C)(C)C3)cc1Br (configuration not stated) |  | -7.57% (inactive) | 
63 | Cc1cc2c(F)c(Oc3ncnn4cc(OC[C@@H](C)O)c(C)c34)ccc2[nH]1 |  | 3.07% (inactive) | 
64 | COc1cc(F)c(F)c(Nc2ccc(I)cc2F)c1NS(=O)(=O)C1(C[C@H](O)CO)CC1 | inactive |  | 
65 | CN(C(=O)c1ccc(F)cc1C(F)(F)F)C1CCN(c2nnc(-c3ccnn3C)c3ccccc23)CC1 | inactive |  | 
66 | CCn1c(-c2nonc2N)nc2cnc(Oc3cccc(NC(=O)c4ccc(OCCN5CCOCC5)cc4)c3)cc21 |  |  | inactive
67 | Nc1cccc(S(=O)(=O)N2CCCN(S(=O)(=O)c3ccc4c(c3)OCCO4)CC2)c1 |  | -16% (inactive) | 
